Bioassay records (PubChem)
Most compounds without a hit are left out; they make up all but 3.8% or so of the library.
FBA Mtb inh: Mtb FBA enzyme inhibitors, primary screen, biochemical, fluorescence, strain H37Rv; 2.3% of 360,000 active; Fructose-bisphosphate aldolase (Mycobacterium tuberculosis (strain ATCC 25618 / H37Rv)), …; purified M. tuberculosis FBA, fluorescence read-out; AID 588726, 2011; inhibition, % at 1 µM; in the data active = inhibition above about 27%;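 note: 0% = vehicle and 100% = reference inhibitor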
Target sequence (P9WQA3 whole entry, looked up): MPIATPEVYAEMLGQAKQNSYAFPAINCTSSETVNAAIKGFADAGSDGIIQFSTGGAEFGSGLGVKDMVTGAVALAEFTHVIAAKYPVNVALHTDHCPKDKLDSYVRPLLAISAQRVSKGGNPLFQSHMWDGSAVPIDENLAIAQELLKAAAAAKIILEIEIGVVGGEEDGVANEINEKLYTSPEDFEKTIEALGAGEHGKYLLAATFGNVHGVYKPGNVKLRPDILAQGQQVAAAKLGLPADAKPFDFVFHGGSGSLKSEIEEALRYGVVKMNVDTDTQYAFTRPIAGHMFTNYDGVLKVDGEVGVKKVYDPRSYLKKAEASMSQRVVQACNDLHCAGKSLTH
PrP 5UTR inh: inhibition of PrP 5' UTR reporter expression; inhibition, % (concentration not given with the values); 0.35% of 340,000 active; cell-based PrP 5' UTR mRNA reporter, plate reader; in the data active = inhibition above about 52%; note: 0 = median of the neutral control wells
Mtb hypoxia rep: PubChem AID 1159583; 0.1% of 300,000 active; fluorescence inhibition, % (concentration not given with the values); M. tuberculosis hypoxia-regulated fluorescent reporter, fluorescence; in the data active = fluorescence inhibition mostly above about 23%, no sharp cut-off; inactive = mostly below about 17%
Yp Topo-I inh: Yersinia pestis topoisomerase I inhibitors, primary screen, biochemical, cleavage product accumulation, plate reader, single point; Y. pestis Topo-I cleavage product accumulation; activity, % at 10 µM; 0.064% of 360,000 active; DNA topoisomerase I (Yersinia pestis CO92); AID 504884, 2011; in the data active = activity above about 50%, passing the limit was not always enough
PrPC surface inh: inhibitors of human cell surface prion protein PrPC, primary screen, cell-based, TR-FRET. Major prion protein (Homo sapiens), P04156. TR-FRET read-out. inhibition, % at 13.8 µM. 0.43% of 370,000 active. AID 720596, 2013; in the data active = inhibition above about 24%; note: 0% = median of the test wells and 100% = reference compound wells
GDH-TPI counter: GDH-TPI coupling enzyme inhibitors, primary screen, artefact control for M. tuberculosis FBA inhibitor project, biochemical, absorbance, full deck; GDH-TPI coupled enzyme counterscreen, NADH absorbance; inhibition, % at 4.8 µM; 1.2% of 360,000 active; in the data active = inhibition above about 30%;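 note: 0% = DMSO wells and 100% = wells lacking the enzyme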
An asterisk follows results filed as active; x = no result shown; + = active, no number.

SMILES	FBA Mtb inh	PrP 5UTR inh	Mtb hypoxia rep	Yp Topo-I inh	PrPC surface inh	GDH-TPI counter
COc1cc(C=NNC(=O)c2cccc([N+](=O)[O-])c2)ccc1OCc1ccc(C)cc1	x	x	2	x	x	x
COC(=O)[C@@]1(Cc2ccc(OC)cc2)C2c3cc(C(=O)N(C)C)n(Cc4c(CO)[nH]cc(C)c4=O)c3CC2CN1C(=O)c1ccccc1 (stereo partly drawn)	x	x	5	x	x	x
O=c1cc(CN2CCOCC2)c2cc(Cl)c(O)cc2o1	+	-17	9	-1	-6	-1
CCOCCCNC(=O)C(NC(=O)c1ccccc1O)c1ccc(Cl)cc1 (stereo not drawn)	52*	-4	5	-12	x	10
CC(C)(C)c1csc(NN=Cc2ccc(O)cc2)n1	x	x	34*	x	x	x
CCn1nc2cc(C(=O)NCc3cc(C(F)(F)F)cc(C(F)(F)F)c3)ccc2c1OC	39*	-7	9	10	15	1
CC(=NNC(=O)C1(C)CC1(Br)Br)c1ccc(C)cc1C (stereo not drawn)	x	x	11	x	x	x
CC(C)(C)C1COC(=O)CCCC=CCC(CC(=O)N(CCO)Cc2ccccc2)C(=O)N1 (stereo not drawn)	x	x	12	x	x	x
COc1ccc2sc(-c3ccc(S(C)(=O)=O)cc3)c(-c3ccc4c(c3)OCCO4)c2c1	12	-2	x	17	-17	27
CC1(C)Cc2ccccc2-c2nnc(SCC(=O)Nc3ccc4c(c3)OCO4)n21	-1	-24	11	15	26*	-11
CCOC(=O)C(O)C1CCc2c([nH]c3ccc(C)cc23)C1=O (stereo not drawn)	7	-23	0	-1	-8	8
Fc1ccc(NN=Cc2cccnc2)c(F)c1	x	x	12	x	x	x
CC[N+](CC)(CC)CCOc1ccc(C=Cc2ccccc2)cc1	x	x	8	x	x	x
Cc1cc(NCCN(C)C)n2nc(-c3cccs3)cc2n1	22	-17	17	-9	-1	9
O=C1Nc2ccc([N+](=O)[O-])cc2C1(O)N1CCCCCC1 (stereo not drawn)	-1	-16	5	6	-18	33*
Cc1c(C)c2cc(Cl)c(OCC(=O)Nc3ccccn3)cc2oc1=O	2	x	x	-1	-3	-8
CO/N=C1\CCn2c1c(C)c1ccccc12	3	-3	x	-6	1	31*
CCOc1ccc(/C=N/N(C)c2ccccc2)cc1OC	-1	-126	x	24	3	33*
COc1cccc(C(=O)NN=C(C)CC(=O)Nc2ccc(N(C)C)cc2)c1	x	x	1	x	x	x
O=C(O)c1ccc(N/N=C/C=C/c2ccc([N+](=O)[O-])o2)cc1	-26	-26	x	-15	-41	31*
O=C(C(Cc1ccc(Cl)cc1)NS(=O)(=O)c1ccccc1)N1CC[C@@]2(O)CCCCC2C1 (stereo partly drawn)	x	x	5	x	x	x
CCOc1cc(/C=N/N=C(/N)c2nonc2N)cc(Br)c1OCc1ccc(Cl)cc1	1	-16	x	-1	6	32*
COc1cccc2c1OCCC2=NNC(=O)COc1ccc(C)cc1	x	x	-2	x	x	x
Cc1oc2cc3oc(=O)c(CCC(=O)NCCCN4CCOCC4)c(C)c3cc2c1C	17	-36	x	7	2	22
CCCCn1c(O)c(/C=N/NC(=O)c2ccncc2)c(=O)[nH]c1=O	1	-17	13	0	0	46*
SMILES	FBA Mtb inh	PrP 5UTR inh	Mtb hypoxia rep	Yp Topo-I inh	PrPC surface inh	GDH-TPI counter
CCOC(=O)C(=CNc1cc(C)ccc1C)C(=O)OCC	-2	-14	2	21	7	34*
CCOc1ccccc1N=c1oc2cc(O)ccc2cc1C(=O)NCC1CCCO1 (stereo not drawn)	166*	-8	-7	16	-7	10
O=C(NC1CCCC1)c1cc(=O)[nH]c2ccccc12	3	-12	-7	-1	-1	43*
Cn1c(=O)c2cc(NC(=O)NCCc3ccccc3)ccc2n1Cc1cccc(C(F)(F)F)c1	130*	x	x	27	6	6
C=CCNc1sc(C(=O)C(C)(C)C)c(N)c1C#N	0	-3	10	5	-1	40*
CC1=N/C(=C\c2ccc([N+](=O)[O-])cc2)C(=O)N1c1ccc(Br)c(C)c1	-3	-13	6	5	-15	39*
